Values joined by “and” are separate entries in the source; they are usually repeats but may differ in a detail not shown here. Equal entries are not always repeated. Where a structure was tested more than once in an assay, its records may differ in their call. Active and inactive are the calls of the source. The calls were made as follows: active = hit-call score of the fitted dose curve at least 0.9, where 1 is the maximum; inactive = score below 0.9.
Key:
[1] = read-out: Plasminogen activator inhibitor-1 (PAI1), SERPINE1 (gene 5054); assay: BSK_hDFCGF_PAI1: BioMAP Diversity Plus: hDFCGF Assay for Plasminogen activator inhibitor-1 (PAI1) Biomarker Activity (AID 2283066); conditions: primary human foreskin fibroblasts; actives raise or lower the signal
Summary of the method: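 Human foreskin fibroblasts in the hDFCGF system were dosed with compound for 24 h; PAI-1 was quantified by ELISA. Bidirectional curve fitting used DMSO as negative control and baseline.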

[2] = read-out: Intercellular Adhesion Molecule 1 (ICAM1), ICAM1 (gene 3383); assay: BSK_KF3CT_ICAM1: BioMAP Diversity Plus: KF3CT Assay for Intercellular Adhesion Molecule 1 (ICAM1) Biomarker Activity (AID 2283067); conditions: primary human keratinocytes with fibroblasts; actives raise or lower the signal
Summary of the method: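 Cell-surface ICAM-1 was measured by ELISA 24 h after dosing primary human skin keratinocytes co-cultured with fibroblasts. Parallel SRB staining tracked overt cytotoxicity. Gain or loss of signal was fitted relative to DMSO.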

[3] = read-out: Interferon-gamma inducible Protein 10 (IP10), CXCL10 (gene 3627); assay: BSK_KF3CT_IP10: BioMAP Diversity Plus: KF3CT Assay for Interferon-gamma inducible Protein 10 (IP10) Biomarker Activity (AID 2283068); conditions: primary human keratinocytes with fibroblasts; actives raise or lower the signal
Summary of the method: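 KF3CT co-culture (keratinocytes + foreskin fibroblasts), 24 h compound, IP-10 by ELISA; bidirectional fit vs DMSO baseline.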

[4] = BSK_KF3CT_SRB: Viability Assessment in the BioMAP Diversity Plus: KF3CT Assay (AID 2283069); conditions: primary human keratinocytes with fibroblasts;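 also: total protein by sulforhodamine B staining as a cytotoxicity measure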
Summary of the method: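 Human keratinocyte and foreskin fibroblast co-culture exposed to chemical for 24 h. Total protein measured in parallel cultures by 0.1% sulforhodamine B staining after 10% TCA fixation, read at 560 nm; bidirectional fit relative to DMSO.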

[5] = read-out: Interleukin-1 alpha (IL1a), IL1A (gene 3552); assay: BSK_KF3CT_IL1a: BioMAP Diversity Plus: KF3CT Assay for Interleukin-1 alpha (IL1a) Biomarker Activity (AID 2283070); conditions: primary human keratinocytes with fibroblasts; actives raise or lower the signal
Summary of the method: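 Primary human keratinocyte plus foreskin fibroblast co-culture, dosed and measured at 24 h in 96-well plates. IL-1a level quantified by ELISA; bidirectional fit relative to DMSO.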

[6] = read-out: TIMP metallopeptidase inhibitor 2 (TIMP2), TIMP2 (gene 7077); assay: BSK_KF3CT_TIMP2: BioMAP Diversity Plus: KF3CT Assay for TIMP metallopeptidase inhibitor 2 (TIMP2) Biomarker Activity (AID 2283071); conditions: primary human keratinocytes with fibroblasts; actives raise or lower the signal
Summary of the method: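 Human primary keratinocyte/foreskin fibroblast co-culture dosed with chemical and sampled at 24 h. TIMP-2 levels quantified by ELISA; bidirectional fitting against DMSO negative control as baseline.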

[7] = read-out: Transforming growth factor beta 1 (TGFb1), TGFB1 (gene 7040); assay: BSK_KF3CT_TGFb1: BioMAP Diversity Plus: KF3CT Assay for Transforming growth factor beta 1 (TGFb1) Biomarker Activity (AID 2283072); conditions: primary human keratinocytes with fibroblasts; actives raise or lower the signal
Summary of the method: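 Human keratinocyte plus foreskin fibroblast primary co-culture, dosed with chemical for 24 h. TGF-b1 quantified by ELISA. Activity fitted bidirectionally against DMSO negative control as baseline.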

[8] = read-out: C-C motif chemokine 2 (Homo sapiens) (UniProt P13500); assay: BSK_KF3CT_MCP1: BioMAP Diversity Plus: KF3CT Assay for Monocyte Chemoattractant Protein 1 (MCP1/CCL2) Biomarker Activity (AID 2283073); conditions: primary human keratinocytes with fibroblasts; actives raise or lower the signal
Summary of the method: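 ELISA read-out of MCP-1, 24 h post-dose, in primary human skin keratinocytes co-cultured with fibroblasts. Parallel SRB staining monitors cytotoxicity; changes fitted both directions relative to DMSO.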

[9] = read-out: Matrix Metallopeptidase 9 (MMP9), MMP9 (gene 4318); assay: BSK_KF3CT_MMP9: BioMAP Diversity Plus: KF3CT Assay for Matrix Metallopeptidase 9 (MMP9) Biomarker Activity (AID 2283074); conditions: primary human keratinocytes with fibroblasts; actives raise or lower the signal;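 as to AC50: MMP9 protein level quantified by ELISA in the co-culture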
Summary of the method: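 Human keratinocyte and foreskin fibroblast co-culture exposed to chemicals for 24 h; MMP9 biomarker measured by ELISA, bidirectional fitting relative to DMSO; cytotoxicity tracked by SRB total protein staining in parallel cultures.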

[10] = read-out: urokinase plasminogen activator (uPA), PLAU (gene 5328); assay: BSK_KF3CT_uPA: BioMAP Diversity Plus: KF3CT Assay for urokinase plasminogen activator (uPA) Biomarker Activity (AID 2283075); conditions: primary human keratinocytes with fibroblasts; actives raise or lower the signal
Summary of the method: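 Primary human keratinocyte/foreskin fibroblast co-culture exposed to chemical; uPA measured by ELISA at 24 h. Bidirectional fit versus DMSO, with parallel SRB total-protein staining for cytotoxicity.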

CD40, CD40 (gene 958) = assay: BSK_LPS_CD40: BioMAP Diversity Plus: LPS Assay for CD40 Biomarker Activity (AID 2283076); conditions: primary human HUVEC with PBMC; actives raise or lower the signal
Summary of the method: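 In the LPS system of human endothelial cells with peripheral blood mononuclear cells, CD40 levels were read by ELISA 24 h post-treatment. Signal changes in either direction were fitted against the DMSO baseline, with parallel SRB protein staining.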

[11] = read-out: E-selectin (Homo sapiens) (UniProt P16581); assay: BSK_LPS_Eselectin: BioMAP Diversity Plus: LPS Assay for Eselectin Biomarker Activity (AID 2283077); conditions: primary human HUVEC with PBMC; actives raise or lower the signal
Summary of the method: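 E-selectin ELISA on LPS-stimulated endothelial cell/PBMC co-cultures, read 24 h post-treatment; gains and losses fitted against DMSO. Parallel SRB staining (0.1% SRB after 10% TCA fixation, 560 nm) flags overt cytotoxicity.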

[12] = read-out: Interleukin-8 (IL8), CXCL8 (gene 3576); assay: BSK_LPS_IL8: BioMAP Diversity Plus: LPS Assay for Interleukin-8 (IL8) Biomarker Activity (AID 2283078); conditions: primary human HUVEC with PBMC; actives raise or lower the signal
Summary of the method: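 ELISA read-out of IL-8 after 24 h chemical treatment of LPS-activated endothelial/PBMC human primary co-cultures. Changes either up or down relative to DMSO; overt cytotoxicity checked by sulforhodamine B staining in parallel wells.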

[13] = BSK_LPS_SRB: Viability Assessment in the BioMAP Diversity Plus: LPS Assay (AID 2283079); conditions: primary human HUVEC with PBMC;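 also: total protein by sulforhodamine B absorbance as a cytotoxicity measure; measured one day after compound addition; fitted in both directions against DMSO so loss or gain of signal counts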
Summary of the method: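 SRB viability endpoint: cells fixed with 10% TCA, stained with 0.1% SRB, read at 560 nm, 24 h post-dose. HUVEC/PBMC co-culture; signal change in either direction scored relative to DMSO.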

[14] = read-out: Interleukin-1 alpha (IL1a), IL1A (gene 3552); assay: BSK_LPS_IL1a: BioMAP Diversity Plus: LPS Assay for Interleukin-1 alpha (IL1a) Biomarker Activity (AID 2283080); conditions: primary human HUVEC with PBMC; actives raise or lower the signal
Summary of the method: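 Readout is IL-1a level by ELISA, 24 h post-dose, fitted as gain or loss relative to DMSO. System: LPS-activated human primary co-culture of vascular endothelium and peripheral blood mononuclear cells, with parallel SRB total-protein cytotoxicity.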

[15] = read-out: Monocyte Chemoattractant Protein-1 (MCP1), CCL2 (gene 6347); assay: BSK_LPS_MCP1: BioMAP Diversity Plus: LPS Assay for Monocyte Chemoattractant Protein-1 (MCP1) Biomarker Activity (AID 2283081); conditions: primary human HUVEC with PBMC; actives raise or lower the signal;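 as to AC50: secreted MCP-1 protein quantified by ELISA in culture supernatant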
Summary of the method: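 Secreted MCP-1 read by ELISA at 24 h post-dosing in an LPS-activated co-culture of endothelial cells with peripheral blood mononuclear cells. Fits run in both directions, DMSO as baseline; parallel SRB staining tracks overt cytotoxicity.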

[16] = BSK_LPS_PGE2: BioMAP Diversity Plus: LPS Assay for Prostaglandin E2 (PGE2) Biomarker Activity (AID 2283082); conditions: primary human HUVEC with PBMC; actives raise or lower the signal;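 as to AC50: secreted prostaglandin E2 measured by ELISA in LPS-stimulated co-culture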
Summary of the method: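 HUVEC plus PBMC co-culture stimulated with LPS; secreted PGE2 quantified by ELISA 24 h after chemical dosing. Activity fitted bidirectionally against DMSO as negative control and baseline; parallel SRB total-protein staining served as cytotoxicity check.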

[17] = read-out: Macrophage colony-stimulating factor (MCSF), CSF1 (gene 1435); assay: BSK_LPS_MCSF: BioMAP Diversity Plus: LPS Assay for Macrophage colony-stimulating factor (MCSF) Biomarker Activity (AID 2283083); conditions: primary human HUVEC with PBMC; actives raise or lower the signal
Summary of the method: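 Bidirectional fitting against DMSO was applied to M-CSF levels read by ELISA at 24 h post-dose. The system pairs human umbilical vein endothelium with peripheral blood mononuclear cells; parallel SRB staining tracked cytotoxicity.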

[18] = read-out: Tissue Factor, F3 (gene 2152); assay: BSK_LPS_TissueFactor: BioMAP Diversity Plus: LPS Assay for Tissue Factor Biomarker Activity (AID 2283084); conditions: primary human HUVEC with PBMC; actives raise or lower the signal
Summary of the method: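 Compound was added to an endothelial cell/PBMC co-culture, and after 24 h tissue factor (CD142) was read by ELISA. Gain or loss of signal was fitted against a DMSO baseline, and parallel SRB staining (560 nm) tracked overt cytotoxicity.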

[19] = read-out: Tumor necrosis factor (Homo sapiens) (UniProt P01375); assay: BSK_LPS_TNFa: BioMAP Diversity Plus: LPS Assay for Tumour Necrosis Factor alpha (TNFa) Biomarker Activity (AID 2283085); conditions: primary human HUVEC with PBMC; actives raise or lower the signal
Summary of the method: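 Human umbilical vein endothelial cells co-cultured with PBMC were exposed to test chemical and TNFa measured by ELISA 24 h after dosing. Bidirectional curve fitting was done relative to DMSO as negative control and baseline.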

Measured: AC50

Chain of E-selectin (Homo sapiens) (P16581 whole entry, looked up): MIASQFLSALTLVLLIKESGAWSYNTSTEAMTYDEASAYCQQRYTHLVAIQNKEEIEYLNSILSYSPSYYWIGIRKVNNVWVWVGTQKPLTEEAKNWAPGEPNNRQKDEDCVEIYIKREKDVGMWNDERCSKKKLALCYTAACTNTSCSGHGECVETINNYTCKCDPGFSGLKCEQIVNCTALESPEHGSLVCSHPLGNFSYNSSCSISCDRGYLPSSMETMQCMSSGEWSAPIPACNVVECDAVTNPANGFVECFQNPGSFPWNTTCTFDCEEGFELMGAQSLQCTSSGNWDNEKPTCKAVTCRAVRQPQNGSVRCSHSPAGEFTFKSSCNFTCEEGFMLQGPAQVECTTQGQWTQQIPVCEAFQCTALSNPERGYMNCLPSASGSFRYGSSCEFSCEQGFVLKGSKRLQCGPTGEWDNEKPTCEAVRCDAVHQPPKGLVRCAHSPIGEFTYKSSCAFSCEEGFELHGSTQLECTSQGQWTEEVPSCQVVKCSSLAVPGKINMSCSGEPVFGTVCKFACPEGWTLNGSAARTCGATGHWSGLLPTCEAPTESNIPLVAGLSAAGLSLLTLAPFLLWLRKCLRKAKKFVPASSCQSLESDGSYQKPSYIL
Chain of Tumor necrosis factor (Homo sapiens) (P01375 whole entry, looked up): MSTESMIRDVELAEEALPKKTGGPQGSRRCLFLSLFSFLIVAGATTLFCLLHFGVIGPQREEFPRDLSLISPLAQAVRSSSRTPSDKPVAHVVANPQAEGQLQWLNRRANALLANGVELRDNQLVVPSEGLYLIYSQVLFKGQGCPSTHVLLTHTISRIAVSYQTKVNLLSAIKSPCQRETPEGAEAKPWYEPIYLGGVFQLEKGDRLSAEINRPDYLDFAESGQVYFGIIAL

c1ccc2c(c1)oc1ccccc12
inactive: all assays above

CNC(=O)Oc1cccc2c1OC(C)(C)C2
inactive: all assays above

CCNS(=O)(=O)C(F)(F)C(F)(F)C(F)(F)C(F)(F)C(F)(F)C(F)(F)C(F)(F)C(F)(F)F
active: [1] 30.1 µM and 23.3 µM and 47.3 µM | [2] 46.2 µM | [3] 20.9 µM and 30.5 µM and 43.7 µM | [4] 46.1 µM | [5] 41.5 µM and 47.7 µM | [6] 48.2 µM and 54.7 µM | [7] 19.3 µM | [9] 29.6 µM and 40.2 µM and 36.2 µM | [10] 50.5 µM and 47.5 µM | CD40, CD40 (gene 958) 46.1 µM and 42.2 µM | [12] 30 µM | [13] 44.2 µM and 46 µM | [15] 48.8 µM and 51.7 µM | [17] 49 µM
inactive: [2] | [4] | [5] | [6] | [10] | CD40, CD40 (gene 958) | [11] | [12] | [13] | [14] | [15] | [16] | [17] | [18]

O=P(OCCCl)(OCCCl)OCCCl
inactive: all assays above

Cn1cc(-c2ccccc2)c(=O)c(-c2cccc(C(F)(F)F)c2)c1
active: [16] 2.7 µM
inactive: all other assays above

CCCCC(CC)COC(=O)c1ccc(C(=O)OCC(CC)CCCC)c(C(=O)OCC(CC)CCCC)c1 (stereo unspecified)
not listed: [8] | [19]
inactive: all other assays above

Source: PubChem BioAssay (EPA / NIEHS)
